IL1B secr inh = blocks inflammasome-driven IL-1 beta release; THP-1 LPS/ATP IL-1B secretion, AlphaLISA, 16 h; active compounds read low; activity change, % at 57.5 µM; 360,000 compounds, 4.7% hits; in the data active = activity change below about -50%; inconclusive = mostly about -30% to -49%
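THP-1 cells pretreated 1 hr with compounds (up to 57.5 uM final), then stimulated with LPS (250 ng/mL final) plus ATP (1.25 mM final); secreted IL-1B measured by AlphaLISA after 16 hr, decreased signal indicating inhibition.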
12-LOX inh = blocks human arachidonate 12S-lipoxygenase; P18054; purified 12hLO, xylenol orange hydroperoxide absorbance; Potency, µM (series often up to 108 µM), without a hit: at the highest dose activity change, negative = inhibition, most hits filed as inhibitors; 580,000 compounds, 1.1% hits; also: potency is read from the fitted curve at half-maximal effect
Target sequence (P18054 whole entry, looked up): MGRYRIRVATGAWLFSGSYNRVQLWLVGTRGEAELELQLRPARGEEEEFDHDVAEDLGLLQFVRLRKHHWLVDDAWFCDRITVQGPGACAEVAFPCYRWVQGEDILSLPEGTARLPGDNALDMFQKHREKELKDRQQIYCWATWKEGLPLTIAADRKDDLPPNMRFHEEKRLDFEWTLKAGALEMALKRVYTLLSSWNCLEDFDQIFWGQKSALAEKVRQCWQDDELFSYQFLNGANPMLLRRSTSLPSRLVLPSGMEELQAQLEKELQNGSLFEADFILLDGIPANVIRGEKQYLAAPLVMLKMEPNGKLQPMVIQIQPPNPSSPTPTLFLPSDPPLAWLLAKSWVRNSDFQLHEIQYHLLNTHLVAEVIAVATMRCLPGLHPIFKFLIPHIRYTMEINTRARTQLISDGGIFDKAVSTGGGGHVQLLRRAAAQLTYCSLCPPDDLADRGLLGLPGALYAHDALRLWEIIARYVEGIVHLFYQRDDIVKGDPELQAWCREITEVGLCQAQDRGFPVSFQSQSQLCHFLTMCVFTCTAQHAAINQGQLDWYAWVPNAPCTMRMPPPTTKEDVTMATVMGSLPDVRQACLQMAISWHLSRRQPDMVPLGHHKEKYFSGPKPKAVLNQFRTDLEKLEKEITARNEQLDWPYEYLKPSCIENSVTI
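Hydroperoxide product was detected by ferrous iron/xylenol orange as the 573 to 405 nm absorbance ratio. Arachidonic acid at 40 uM (final) was turned over for 30 min at room temperature by 150 nM human 12hLO, pH 7.0 Hepes buffer, after 15 min compound preincubation.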
TDP1 cell noCPT = qHTS for Inhibitors of human tyrosyl-DNA phosphodiesterase 1 (TDP1): qHTS in cells in absence of CPT. DT40 Tdp1-/- hTDP1 cells, no CPT, ATP luminescence, 48 h. Potency, µM (highest dose often 46.2 µM), for the others: at the top dose activity change, negative = growth inhibition, usual class: inhibitors. 420,000 compounds, 15% hits; also: potency is read from the fitted curve at half-maximal effect; nearly all actives have a fitted effect of over 55% in size
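Chicken DT40 Tdp1-/- cells complemented with human TDP1, screened without camptothecin (DMSO vehicle only), 400 cells/well. Compounds pin-transferred, cells incubated at 37 °C for at least 48 hr. Growth read as ATP-dependent luminescence (CellTiter-Glo, 30 min at RT).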
HT1080NT lethal = kills 2HG-producing HT-1080-NT fibrosarcoma cells | HT-1080-NT fibrosarcoma viability, CellTiter-Glo ATP luminescence, 48 h | Potency, µM (doses to about 46.1 µM), inactives show top-dose activity, negative = less viability, usual class: cytotoxic | 360,000 compounds, 1.6% hits | AID 686970;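 also: NT is the 2HG producing partner of a matched IDH1 knockdown line; potency is read from the fitted curve at half-maximal effect; 0% = DMSO-treated cells and -100% = media-only wells without cells; nearly all actives have a fitted effect of over 55% in size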
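750 cells/well, RPMI + 5% FBS; 2 h settle, compound pin-transfer, 48 h at 37 degrees C. CellTiter-Glo 10 min RT, luminescence. Normalized to DMSO and media-only wells.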
HT1080 IDH1KD tx = kills HT-1080 cells with IDH1 knockdown. HT-1080 IDH1 knockdown viability, ATP luminescence, 48 h. Potency, µM (top dose mostly 46.1 µM), for inactives: at the highest dose activity, negative = toxicity, hits mostly cytotoxic. 360,000 compounds, 2% hits. AID 686971;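 also: potency is read from the fitted curve at half-maximal effect; 0% = DMSO wells and -100% = cell-free medium wells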
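Using the IDH1-knockdown HT-1080 line run in the same batch and compound series as the NT line, viability after 48 h at 37 °C was determined by CellTiter-Glo luminescence and expressed as % activity.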
TDP1 cell CPT = growth inhibition of DT40 Tdp1-/-;hTDP1 cells with camptothecin (screen for TDP1 inhibitors). 420,000 compounds, 12% hits. AID 686979. chicken DT40 Tdp1-/-;hTDP1 cells + 20 nM CPT, ATP luminescence, 48 h. Potency, µM (doses to about 46.2 µM), without a hit: at the highest dose activity change, negative = growth inhibition, most hits filed as inhibitors; also: potency is read from the fitted curve at half-maximal effect; nearly all actives have a fitted effect of over 55% in size
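Cell growth measured by CellTiter-Glo luminescence after a minimum 48 h, 37 C compound exposure with 20 nM CPT in Tdp1-knockout DT40 cells stably expressing hTDP1, seeded 400/well; qHTS titration format.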
Starred values were filed as active, the others as inactive; [ ] = another dose, or the depositor's remark. The full list was thinned out, with hits kept by preference. Unless noted, calls follow the shape of the dose curve; as a rule, active = well fitted curve in the direction sought with a large enough effect; inconclusive = small, poorly fitted or top-dose-only effect, or another doubt; inactive = no such curve, though single readings can be large; an effect the other way counts as inactive or inconclusive. Unless noted, % is scaled to controls: 0 for no effect and ±100 for the full control effect.

C=CCN=c1scc(C)n1/N=C/c1ccc(O)c(O)c1 was read as IL1B secr inh 44, 12-LOX inh inconclusive, TDP1 cell noCPT 7.3µM*, HT1080NT lethal -14%, HT1080 IDH1KD tx -21% and TDP1 cell CPT 16µM*.
For CCCn1c(Sc2ccc(C)cc2)nc2c1c(=O)[nH]c(=O)n2C the results were 12-LOX inh 22%.
`O=C(Nc1ccc(Cl)c(C(F)(F)F)c1)c1c(F)cccc1F` gave 12-LOX inh -27%.
For CC(=O)Nc1ccc(NC(=O)COC(=O)c2c(C)nn(-c3ccccc3)c2C)cc1 the results were IL1B secr inh -2, 12-LOX inh -35%, TDP1 cell noCPT inconclusive, HT1080NT lethal -3%, HT1080 IDH1KD tx -1% and TDP1 cell CPT inconclusive.
Screening O=C1CSC(=S)N1N=Cc1c(O)ccc2ccccc12 returned IL1B secr inh 32, 12-LOX inh 11µM*, TDP1 cell noCPT 13µM*, HT1080NT lethal -14%, HT1080 IDH1KD tx inconclusive and TDP1 cell CPT 21µM*.
COc1cc(NC(=O)c2nnn(Cc3ccc(SC)cc3)c2N)cc(OC)c1 was read as IL1B secr inh -25, 12-LOX inh 498%, TDP1 cell noCPT 29µM*, HT1080NT lethal -4%, HT1080 IDH1KD tx -17% and TDP1 cell CPT 18µM*.
`CC(C)CCNC(=O)CN1C(=O)CSc2ccc(S(=O)(=O)N3CCCCC3)cc21` gave 12-LOX inh -17%, TDP1 cell noCPT inconclusive and TDP1 cell CPT inconclusive.
For CC(Oc1ccc(-n2cnnn2)cc1)C(=O)Nc1ccccc1Sc1ccccc1 (configuration not stated) the results were 12-LOX inh -1%.
For COc1ccc(NC(=O)COc2ccccc2Cl)c2cccnc12 the results were 12-LOX inh 124%.
Cc1cc(-c2nc(-c3ccncc3)no2)ccc1[N+](=O)[O-] was read as IL1B secr inh -8, 12-LOX inh inconclusive, TDP1 cell noCPT inconclusive, HT1080NT lethal 16%, HT1080 IDH1KD tx 24% and TDP1 cell CPT 15µM*.
Screening Cc1ccc(C(O)c2ncc(-c3ccccc3)[nH]2)c(C)c1 (configuration not stated) returned IL1B secr inh -5, 12-LOX inh 0%, TDP1 cell noCPT -29%, HT1080NT lethal 3%, HT1080 IDH1KD tx -8% and TDP1 cell CPT inconclusive.
For C=CCn1c(=N)n(CC(=O)c2ccc(Br)cc2)c2ccccc21 the results were IL1B secr inh -83*, 12-LOX inh 0%, TDP1 cell noCPT inconclusive, HT1080NT lethal inconclusive, HT1080 IDH1KD tx inconclusive and TDP1 cell CPT inconclusive.
Screening COc1ccc(C)cc1C(C)NC(=O)c1ccc2c(c1)OCO2 (configuration not stated) returned 12-LOX inh 12%.
`Cc1ccccc1NC(=S)N1CCCN(Cc2ccc(F)cc2)C1` gave IL1B secr inh inconclusive, 12-LOX inh inconclusive, TDP1 cell noCPT -9%, HT1080NT lethal 0%, HT1080 IDH1KD tx -3% and TDP1 cell CPT -2%.
O=C(COc1ncnc2ccc(Br)cc12)Nc1cccc(F)c1 was read as 12-LOX inh -35%.
Screening O=C(Cn1ccc2ccc(Cl)cc21)N1CCCCCC1 returned 12-LOX inh 3%.
O=C(O)c1cccc(N2C(=O)CSC2c2ccccc2)c1 (configuration not stated) was read as IL1B secr inh 5, 12-LOX inh inactive, TDP1 cell noCPT -7%, HT1080NT lethal 10%, HT1080 IDH1KD tx 23% and TDP1 cell CPT -7%.
For Cc1ccc(C)c(NC(=O)CSc2nccn2-c2cccc(C)c2C)c1 the results were 12-LOX inh 5%, TDP1 cell noCPT 21µM* and TDP1 cell CPT 18µM*.
CON(C)C(=O)CC1Sc2ccc(Cl)cc2NC1=O (configuration not stated) was read as 12-LOX inh 6%.
For CC(C)C(=O)N1CCN(c2ccccc2NC(=O)c2cc([N+](=O)[O-])ccc2N2CCOCC2)CC1 the results were IL1B secr inh -4, 12-LOX inh -23%, TDP1 cell noCPT 13µM*, HT1080NT lethal -5%, HT1080 IDH1KD tx -6% and TDP1 cell CPT inconclusive.
`C=CCNC(=S)Nc1sc2c(c1C(=O)OCC)CC(C(C)C)OC2` (configuration not stated) gave IL1B secr inh 53, 12-LOX inh inconclusive, TDP1 cell noCPT -18%, HT1080NT lethal 6.3µM*, HT1080 IDH1KD tx 7.9µM* and TDP1 cell CPT -27%.
For CC(C)Oc1cc(F)ccc1-c1cc(C(=O)Nc2cccc(C(F)(F)F)c2)[nH]n1 the results were IL1B secr inh -22, 12-LOX inh -3%, TDP1 cell noCPT inconclusive, HT1080NT lethal 16µM*, HT1080 IDH1KD tx inconclusive and TDP1 cell CPT 16µM*.
For Cc1c(C(=O)OC2CCC(C)CC2)[nH]c2c1C(=O)CC(c1ccccc1Cl)C2 (configuration not stated) the results were 12-LOX inh -12%, TDP1 cell noCPT 4.6µM* and TDP1 cell CPT 5.2µM*.
Screening CCCCCOC(=O)c1[nH]c2c(c1C)C(=O)CC(c1ccco1)C2 (configuration not stated) returned IL1B secr inh 79, TDP1 cell noCPT 0.16µM*, HT1080NT lethal 0.1µM*, HT1080 IDH1KD tx 0.016µM* and TDP1 cell CPT 0.18µM*.
For Cc1noc(C)c1S(=O)(=O)N(C)C1CCCc2ccccc21 (configuration not stated) the results were 12-LOX inh 66%[176 µM].
For CCCCCn1nc(C(=O)OCCOc2cccc(C)c2)c2ccccc2c1=O the results were 12-LOX inh 2%.

Assay outcomes: PubChem, National Center for Advancing Translational Sciences (NCATS)
